Measured values as given in PubChem BioAssay (NCATS).
Records with an inconclusive call do not appear. Calls of active or inactive are those of the source. Calls follow the shape of the dose curve; as a rule, active = well fitted curve in the direction sought with a large enough effect; inconclusive = small, poorly fitted or top-dose-only effect, or another doubt; inactive = no such curve, though single readings can be large; an effect the other way counts as inactive or inconclusive.

Columns and labels:
CRL-7250 = normal cell line; assay: Cytotoxic Profiling of Annotated Libraries Using Quantitative High-Throughput Screening (AID 1296008); details: Five cell lines viability, CellTiter-Glo ATP luminescence, 48-72 h; max response: stronger effect = lower value; also: nearly all actives have a fitted effect of over 60% in size; as to max response: % is scaled to controls: 0 for no effect and ±100 for the full control effect
In short: (§1)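 Cytotoxicity was measured as CellTiter-Glo ATP luminescence, read after 10 min at room temperature. Compound treatment of the cells lasted 48 or 72 hr at 37 degrees Celsius in a qHTS format.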

HEK293 = assay: as above; details: Five cell lines viability, CellTiter-Glo ATP luminescence, 48-72 h; max response: stronger effect = lower value
In short: as §1

HaCat [1] = assay: as above; details: Five cell lines viability, CellTiter-Glo ATP luminescence, 48-72 h; max response: stronger effect = lower value
In short: as §1

KB-3-1 = assay: as above; details: Five cell lines viability, CellTiter-Glo ATP luminescence, 48-72 h; max response: stronger effect = lower value
In short: as §1

NIH3T3 = assay: as above; details: Five cell lines viability, CellTiter-Glo ATP luminescence, 48-72 h; max response: stronger effect = lower value
In short: as §1

HACAT [2] = assay: qHTS assay to identify novel small-molecules to repurpose for Merkel cell carcinoma treatment (AID 1296009); details: MCC and control cell lines, CellTiter-Glo viability, 72 h; at 44.8 µM (top of the series) unless noted; also: nearly all actives have a fitted effect of over 60% in size
In short: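 Cell viability measured by CellTiter-Glo following 72 hr compound treatment at 37 degree celsius, with NPC and MIPE libraries tested in 8- and 11-point concentration series.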

C33A = assay: Primary qHTS to identify gynecologic anti-cancer compounds using libraries of approved drugs and bioactive compounds (AID 1345084); details: Gynecologic cancer cell panel viability, ATPlite luminescence, 48 h; series mostly up to 57.5 µM; also: % is scaled to controls: 0 for no effect and ±100 for the full control effect; nearly all actives have a fitted effect of over 55% in size
In short: (§2)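 ATP-based viability (ATPlite), 1,000 cells/well, 16 h pre-incubation, 48 h compound at 37 C, 5% CO2, 15 min RT before read.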

CAOV3 = assay: as above; details: Gynecologic cancer cell panel viability, ATPlite luminescence, 48 h; series mostly up to 57.5 µM
In short: as §2

CASKI = assay: as above; details: Gynecologic cancer cell panel viability, ATPlite luminescence, 48 h; series mostly up to 57.5 µM
In short: as §2

Es-2 = assay: as above; details: Gynecologic cancer cell panel viability, ATPlite luminescence, 48 h; series mostly up to 57.5 µM
In short: as §2

HeLa = assay: as above; details: Gynecologic cancer cell panel viability, ATPlite luminescence, 48 h; series mostly up to 57.5 µM
In short: as §2

Hek293T = assay: as above; details: Gynecologic cancer cell panel viability, ATPlite luminescence, 48 h, control line for the selectivity index; series mostly up to 57.5 µM
In short: as §2

JEG-3 = assay: as above; details: Gynecologic cancer cell panel viability, ATPlite luminescence, 48 h; series mostly up to 57.5 µM
In short: as §2

OV90 = assay: as above; details: Gynecologic cancer cell panel viability, ATPlite luminescence, 48 h; series mostly up to 57.5 µM
In short: as §2

PA-1 = assay: as above; details: Gynecologic cancer cell panel viability, ATPlite luminescence, 48 h; series mostly up to 57.5 µM
In short: as §2

OCC(O)C(c1c[nH]c2ccccc12)c1c[nH]c2ccccc12 (stereo not given)
inactive: outcome (CRL-7250) | max response (HEK293) -8.71% | outcome (HaCat [1]) | outcome (KB-3-1) | max response (NIH3T3) 1.42% | outcome (HACAT [2]) | Potency (C33A) | Potency (CAOV3) | outcome (CASKI) | Potency (Es-2) | Potency (HeLa) | Potency (Hek293T) | Potency (JEG-3) | Potency (OV90) | Potency (PA-1)

COc1cc(C(C)=O)ccc1O[C@@H]1O[C@H](CO)[C@@H](O)[C@H](O)[C@H]1O
inactive: max response (CRL-7250) -12.2% | max response (HEK293) -0.593% | outcome (HaCat [1]) | max response (KB-3-1) 6.72% | max response (NIH3T3) 0.808% | outcome (HACAT [2]) | Potency (C33A) | Potency (CAOV3) | outcome (CASKI) | Potency (Es-2) | Potency (HeLa) | Potency (Hek293T) | Potency (JEG-3) | Potency (OV90) | Potency (PA-1)

Cc1cccc(NC(=O)CN2CCC(c3ccccn3)CC2)c1
inactive: outcome (CRL-7250) | max response (HEK293) -3.86% | outcome (HaCat [1]) | max response (KB-3-1) -2.52% | max response (NIH3T3) 4.5% | outcome (HACAT [2]) | Potency (C33A) | Potency (CAOV3) | outcome (CASKI) | Potency (Es-2) | Potency (HeLa) | Potency (Hek293T) | Potency (JEG-3) | Potency (OV90) | Potency (PA-1)

NC(=O)c1ccc(F)c2c1C[C@@H](N(C1CCC1)C1CCC1)CO2
inactive: outcome (CRL-7250) | max response (HEK293) -5.17% | outcome (HaCat [1]) | max response (KB-3-1) 4.79% | max response (NIH3T3) 3.88% | outcome (HACAT [2]) | Potency (C33A) | Potency (CAOV3) | outcome (CASKI) | Potency (Es-2) | Potency (HeLa) | Potency (Hek293T) | Potency (JEG-3) | Potency (OV90) | Potency (PA-1)

N#CC1C(=O)N=C(c2cc(Cl)ccc2O)C=C1c1cc(OCc2ccccc2)cc(OCc2ccccc2)c1 (stereo not given)
inactive: outcome (CRL-7250) | max response (HEK293) 3.52% | outcome (HaCat [1]) | outcome (KB-3-1) | max response (NIH3T3) 1.6% | outcome (HACAT [2]) | Potency (C33A) | Potency (CAOV3) | outcome (CASKI) | Potency (Es-2) | Potency (HeLa) | Potency (Hek293T) | Potency (JEG-3) | Potency (OV90) | Potency (PA-1)

C[C@@H]1O[C@@H](O[C@H]2[C@H](O[C@H]3[C@H](O[C@H]4CC[C@@]5(C)C(CC[C@]6(C)C5CC=C5[C@@H]7CC(C)(C)C[C@@H](O)[C@]7(C)CC[C@]56C)[C@@]4(C)CO)O[C@H](C(=O)O)[C@@H](O)[C@@H]3O)O[C@H](CO)[C@H](O)[C@@H]2O)[C@H](O)[C@H](O)[C@H]1O (stereo not given in full)
inactive: max response (CRL-7250) 3.95% | max response (HEK293) -3.77% | outcome (HaCat [1]) | outcome (KB-3-1) | outcome (NIH3T3) | outcome (HACAT [2]) inactive [at 9.27 µM] | activity change, negative = cytotoxicity (C33A) -1.56% [at 11.6 µM] | activity change, negative = cytotoxicity (CAOV3) 6.93% [at 11.6 µM] | activity change, negative = cytotoxicity (CASKI) 9.29% [at 11.6 µM] | activity change, negative = cytotoxicity (Es-2) 0.369% [at 11.6 µM] | activity change, negative = cytotoxicity (HeLa) 7.52% [at 11.6 µM] | activity change, negative = cytotoxicity (Hek293T) -1.54% [at 11.6 µM] | activity change, negative = cytotoxicity (JEG-3) 7.46% [at 11.6 µM] | activity change, negative = cytotoxicity (OV90) 7.08% [at 11.6 µM] | activity change, negative = cytotoxicity (PA-1) 4.96% [at 11.6 µM]

Cc1ccc(COC(=O)N2CC[C@@H](CNc3ncccn3)[C@@H](F)C2)cc1
inactive: max response (CRL-7250) -0.943% | max response (HEK293) -31.7% | outcome (HaCat [1]) | max response (KB-3-1) -17.2% | max response (NIH3T3) -18.5% | outcome (HACAT [2]) | Potency (C33A) | Potency (CAOV3) | outcome (CASKI) | Potency (Es-2) | Potency (HeLa) | Potency (Hek293T) | Potency (JEG-3) | Potency (OV90) | Potency (PA-1)

CCC12CCCN3CCc4c(n(c5ccccc45)C(O)C1)C32 (stereo not given)
inactive: max response (CRL-7250) -2.83% | max response (HEK293) -7.92% | outcome (HaCat [1]) | outcome (KB-3-1) | max response (NIH3T3) -1.2% | outcome (HACAT [2]) | Potency (C33A) | Potency (CAOV3) | outcome (CASKI) | Potency (Es-2) | Potency (HeLa) | Potency (Hek293T) | Potency (JEG-3) | Potency (OV90) | Potency (PA-1)

CN(C)c1ccc(C2O[C@@H](c3ccccc3)C[C@H](c3ccccc3)O2)cc1 (stereo not given in full)
inactive: outcome (CRL-7250) | max response (HEK293) -10.1% | outcome (HaCat [1]) | outcome (KB-3-1) | max response (NIH3T3) 4.55% | outcome (HACAT [2]) | Potency (C33A) | Potency (CAOV3) | outcome (CASKI) | Potency (Es-2) | Potency (HeLa) | Potency (Hek293T) | Potency (JEG-3) | Potency (OV90) | Potency (PA-1)

CC1CCC2C(C)(C)C(O)C(O)CC2(C)C12Cc1c(O)cc(CO)c(C=O)c1O2 (stereo not given)
inactive: max response (CRL-7250) 1.89% | max response (HEK293) -2.44% | outcome (HaCat [1]) | max response (KB-3-1) 2.63% | max response (NIH3T3) 0.788% | outcome (HACAT [2]) inactive [at 17.4 µM] | Potency (C33A) | Potency (CAOV3) | outcome (CASKI) | Potency (Es-2) | Potency (HeLa) | Potency (Hek293T) | Potency (JEG-3) | Potency (OV90) | Potency (PA-1)
